From PubChem BioAssay (EPA / NIEHS)
“And” between values parts separate entries of the source, which are not always exact repeats. Equal entries are not always repeated. The source made the active and inactive calls. How the source made its calls: active means hit-call score of the fitted dose curve at least 0.9, where 1 is the maximum; inactive means score below 0.9.

The molecules below were run on Interleukin 17F (IL17F), IL17F (gene 112744) (assay: BSK_BT_xIL17F: BioMAP Diversity Plus: BT Assay for Interleukin 17F (IL17F) Biomarker Activity (AID 2284243)). Conditions: primary human B cells with PBMC.
Experimental: BSK_BT is a cell-based, multiplexed-readout assay that uses B cell and peripheral blood mononuclear cells, a human vascular primary cell co-culture, with measurements taken at 24 hours after chemical dosing in a microplate: 96-well plate.BSK_BT_xIL17F is an assay component measured in the BSK_BT assay. It measures secreted IL-17F related to regulation of gene expression using LumineX xMAP technology.Data from the assay component BSK_BT_xIL17F was analyzed at the endpoint, BSK_BT_xIL17F, in the positive analysis fitting direction relative to DMSO as the negative control and baseline of activity. Using a type of cytokine quantitation reporter, gain or loss-of-signal activity can be used to understand protein changes. To generalize the intended target to other relatable targets, this assay endpoint is annotated to the 'cytokine' intended target family, where the subfamily is 'interleukins'.
The levels of cell surface (or secreted, indicated by the prefix "s") biomarker endpoints were measured by ELISA. Overt cytotoxicity to cells in confluent adherent cultures (all systems other than the BT system) was assessed by measuring total protein levels using sulforhodamine B (SRB) staining in parallel cultures at the time of biomarker measurements, indicated as SRB endpoints. For proliferation assays for adherent cell types, individual cell types are cultured at sub-confluence and relative cell numbers quantified by SRB staining at time points optimized for each system (48 h: 3C and CASM3C systems; 72 h: BT and HDF3CGF systems; 96 h: SAg system). SRB was performed by staining cells with 0.1% SRB after fixation with 10% TCA and reading wells at 560 nm.Viability and proliferation of PBMC (T cells) was quantified by Alamar Blue reduction for the SAg and BT systems. For PBMC viability (referred to as PBMC Cytotoxicity within the assay endpoint names), cells were plated (75,000/well in a 96-well plate) and then chemical samples added for 1 h before addition of activators, SEB and TSST-1 (20 ng/mL final concentration each). Cells were incubated for 90 h. Then, Alamar Blue (20 uL/well) (Invitrogen, Cat DAL1100) was added for 6 h, and the plates were read with a fluorescence microplate reader at 546/580 nm (excitation/emission). For PBMC proliferation, cells were plated and activated as above but incubated for only 16 h prior to addition of Alamar Blue. Plates were read after 6 h.

| SMILES | outcome | AC50 |
| --- | --- | --- |
| Nc1ccc(N)c([N+](=O)[O-])c1 | inactive | – |
| CCCCCCCCCCCCS | inactive | – |
| CC1(C)[C@H](C=C(Cl)Cl)[C@H]1C(=O)OCc1cccc(Oc2ccccc2)c1 | inactive | – |
| O=C(O)C(F)(F)C(F)(F)C(F)(F)C(F)(F)C(F)(F)C(F)(F)C(F)(F)C(F)F | inactive | – |
| CCCCCCCC1CCCC1=O (stereo not given) | inactive | – |
| CCCCCCCCCC(=O)OCC | inactive | – |
| CC(=O)OC(C)(C)C1CC=C(C)CC1 (stereo not given) | inactive | – |
| O=S(=O)(O)C(F)(F)C(F)(F)OC(F)(F)C(F)(F)F | inactive | – |
| CC(=O)OCC=C(C)CCC=C(C)CCC=C(C)C | – | 30.3 µM (active) |
| OCC(F)(OC(F)(F)C(F)(OC(F)(F)C(F)(F)C(F)(F)F)C(F)(F)F)C(F)(F)F (stereo not given) | – | 5.47 µM (active) and 5.77 µM (active) |
| CCOC(=O)CCCCCCCCC(=O)OCC | inactive | – |
| CCOC(=O)C=Cc1ccccc1 | inactive | – |
| c1ccc(Sc2ccccc2)cc1 | inactive | – |
| CC1=CC(C)C(C=O)C(C)C1 (stereo not given) (tested in a mixture with another compound) | inactive | – |
| CC(=O)CCC=C(C)CCC=C(C)C | inactive | – |
| CCC(=O)OCC=Cc1ccccc1 | inactive | – |
| COc1ccccc1NC(=O)CC(C)=O | inactive | – |
| NC(=O)c1c(Cl)cccc1Cl | inactive | – |
| C=C(C)C(=O)OCCC(F)(F)C(F)(F)C(F)(F)C(F)(F)C(F)(F)C(F)(F)C(F)(F)C(F)(F)F | inactive | – |
| O=C1OC2(c3ccc(O)cc3Oc3cc(O)ccc32)c2ccccc21 | inactive | – |
| C=C(F)C(=O)OC(C(F)(F)F)C(F)(F)F | inactive | – |
| C=CC(=O)OCC(CO)(COC(=O)C=C)COC(=O)C=C | – | 1.15 µM (active) |
| O=C(O)C(F)(F)OC(F)(F)C(F)(F)OC(F)(F)C(F)(F)C(F)(F)C(F)(F)F | inactive | – |
| CC=CC(=O)C1=C(C)C=CCC1(C)C | inactive | – |
| OCCN1CCOCC1 | inactive | – |
| CC(C)Cc1ccc(C(C)C(=O)O)cc1 (stereo not given) | inactive | – |
| CC(C)(C)c1cccc(O)c1 | inactive | – |
| O=S1(=O)CC(Cl)(Cl)C(Cl)(Cl)C1 | – | 0.515 µM (active) |
| c1ccc2c(c1)-c1ccc3ccc4cccc5cc-2c1c3c45 | inactive | – |
| C=C1CC/C=C(\C)CC[C@@H]2[C@@H]1CC2(C)C | inactive | – |
